Sampled rows, rich in hits. Any-hit rate of the full collection: about 0.49%.
Tb PFK block: qHTS Assay to Find Inhibitors of T. brucei phosphofructokinase. ATP-dependent 6-phosphofructokinase (Trypanosoma brucei brucei), O15648. T. brucei PFK, ADP-Glo luminescence. Potency, µM (doses to about 57.5 µM), inactives show at the top dose activity, negative = inhibition, most hits filed as inhibitors. actives 0.17% (n = 330,000). AID 485367, 2010;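 note: potency is the fitted concentration of half-maximal effect; 0% = uninhibited 1x PFK enzyme wells and -100% = no-enzyme wells; nearly all actives have a fitted effect of over 60% in size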
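Activity is normalized to no-enzyme wells (full inhibition) and 1.25 nM enzyme wells (no inhibition). Reaction: 0.5 mM F6P, 0.1 mM ATP, 45 min RT, ADP-Glo luminescence; concentration-response curves fitted and classed by quality.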
Chronic BCR inh: qHTS Assay to Find Inhibitors of Chronic Active B-Cell Receptor Signaling | ABC-DLBCL IkBa-CBG/CBR reporter, luminescence ratio, 4 h | Potency, µM (highest dose often 46.1 µM), for the others: at the highest dose activity change, negative = inhibition, usual class: inhibitors | actives 0.05% (n = 340,000) | AID 493014, 2011; active = well fitted inhibition curve with a large enough effect in the signal ratio, with a control signal flat, not every such curve was filed as active; inconclusive = small, poorly fitted or top-dose-only effect, or effect the other way, or a change in a side signal; the % refers to the signal ratio;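 note: potency is the fitted concentration of half-maximal effect; plate controls were basal doxycycline-induced cells for no effect and cells given 10 µM MG132 for full effect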
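Compounds up to 46 uM were incubated four hours with TMD8 cells whose green CBG68 luciferase is fused to IkappaBalpha; red CBR luminescence normalised the signal, and concentration-effect curves were fitted to fusion, red and ratio data.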
CCT modulator: High-Throughput Screening for Modulators of Cytosolic Chaperonin Activity; purified chaperonin ATPase assay, HTRF ADP detection, 30 min; activity change, % (concentration not given with the values), hits read low; actives 0.3% (n = 360,000); in the data active = activity change below about -30%; note: % is set by controls: 0 for no effect and ±100 for the full control effect
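TRiC at 40 or 20 nM final (batch-dependent) in 30 mM Tris pH 7.4, 100 mM KCl, 5 mM MgCl2, 1 mM DTT, with compound at single 76 uM and 10 uM ATP, 30 min at 37 deg C. ADP detected by HTRF Transcreener, 665/615 ratio.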
ASM inhibitor: Inhibitors of Secretory Acid Sphingomyelinase (S-ASM): qHTS; actives 0.006% (n = 340,000); Sphingomyelin phosphodiesterase (Homo sapiens), P17405; Potency, µM (doses to about 57.5 µM), inactives show top-dose activity change, negative = inhibition, hits mostly inhibitors; AID 504937, 2011; placental ASM, HMU-PC fluorogenic substrate, 60 min; note: potency is the fitted concentration of half-maximal effect
Target sequence (P17405 47-631 limits assumed): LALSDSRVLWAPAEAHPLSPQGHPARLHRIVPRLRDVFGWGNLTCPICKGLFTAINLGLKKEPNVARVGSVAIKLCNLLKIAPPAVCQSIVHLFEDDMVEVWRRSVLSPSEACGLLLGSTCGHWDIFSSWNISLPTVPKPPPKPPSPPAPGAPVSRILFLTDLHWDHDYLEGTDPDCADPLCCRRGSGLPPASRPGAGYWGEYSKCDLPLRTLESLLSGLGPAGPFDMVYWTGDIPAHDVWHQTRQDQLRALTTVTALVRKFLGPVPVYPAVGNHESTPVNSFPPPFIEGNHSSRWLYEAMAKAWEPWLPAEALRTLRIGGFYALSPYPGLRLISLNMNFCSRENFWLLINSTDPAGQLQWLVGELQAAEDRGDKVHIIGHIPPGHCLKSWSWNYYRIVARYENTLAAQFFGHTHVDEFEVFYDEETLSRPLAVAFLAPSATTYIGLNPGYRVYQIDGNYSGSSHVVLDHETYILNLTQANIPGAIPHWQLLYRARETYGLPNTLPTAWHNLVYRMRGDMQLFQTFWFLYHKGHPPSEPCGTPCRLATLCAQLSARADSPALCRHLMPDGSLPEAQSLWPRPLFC
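Steps: dispense placental human ASM, pin compound, wait 10 min at room temperature, add HMU-PC0 substrate at 9 uM final, incubate 60 min at 37 °C, add stop solution raising pH to 10, read fluorescence.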
TCR act: Activators of T cell receptors: qHTS campaign; primary human leukocytes, anti-CD3, IL-2 HTRF, 48 h; Potency, µM (titrated, usually from 9.22 µM), without a hit: top-dose activation of IL-2 secretion, actives largely listed as activators; 330,000 tested, under 10 active; AID 504894, 2011; note: % of control where 0% means no effect
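HTRF read-out of IL-2 secretion: europium cryptate donor excited at 320nm, d2 acceptor emission at 665nm. Cells were primary human leukocytes incubated 48 hr with compounds and a-CD3 beads, supplying TCR signal only.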
* = called active by the depositor; i = inactive; ? = inconclusive; nt = no result given; [ ] = remark or other dose. Unless noted, calls come from the whole dose curve; as a rule, active = well fitted curve in the direction sought with a large enough effect; inconclusive = small, poorly fitted or top-dose-only effect, or another doubt; inactive = no such curve, though single readings can be large; an effect the other way counts as inactive or inconclusive.

SMILES | Tb PFK block | Chronic BCR inh | CCT modulator | ASM inhibitor | TCR act
Cc1cccc2c1-c1sc(C(=O)Nc3cccnc3)cc1CO2 | 1.4% | ? | 0.8 | i | 2.6%
Cc1c(C(=O)N(C)C)sc2c1c(=O)n(-c1ccc(F)cc1)c(=O)n2Cc1cc(=O)n2ccccc2n1 | nt | -15.4% | nt | nt | nt
Cn1c(=O)c2nc(SCC(=O)Nc3cc(Cl)cc(Cl)c3)n(C)c2n(C)c1=O | nt | 0.0% | nt | nt | nt
Cc1cc(=O)oc2c(C)c(OCC(=O)N3CCN(c4ccccc4)CC3)ccc12 | -2.4% | -9.4% | -3.4 | -1.8% | -0.1%
CCn1c(SCC(=O)NCc2ccc3c(c2)OCO3)nnc1-c1ccncc1 | -2.2% | -1.3% | -53.4* | 10.7% | -5.4%
O=[N+]([O-])c1cccc(-c2ccc(SCc3cccnc3)nn2)c1 | -1.8% | -11.1% | -76.2* | -2.5% | nt
CN(C)C(CNC(=O)c1cccc(S(=O)(=O)N2CCN(c3ccccc3)CC2)c1)c1ccccc1 (stereo unspecified) | nt | nt | -45.7* | -1.6% | -112.3%
CC(C(=O)O)N1C(=O)/C(=C/C=C/c2ccco2)SC1=S (stereo unspecified) | 3.01µM* | 6.9% | -1.8 | -21.0% | 7.6%
CCn1c(-c2cc(-c3ccc(C)c(C)c3)nc3ccccc23)n[nH]c1=S | 6.8% | 21.2% | nt | nt | nt
COC1OC(COC(=O)c2ccccc2)C(OC(=O)c2ccccc2)C1OC(=O)c1ccccc1 (stereo unspecified) | -7.4% | -0.1% | 0.3 | -3.7% | -0.2%
O=C(NCC(c1ccco1)N1CCCC1)c1cc(S(=O)(=O)N2CCCCC2)ccc1Cl (stereo unspecified) | -0.9% | 0.0% | -40.4* | -1.1% | 1.6%
C(=N\NC1=Nc2cccc3cccc1c23)/c1cccnc1 | -4.7% | ? | -69.6* | -18.1% | -0.6%
COc1ccc(C2=CC(=O)C=CC2=O)cc1 | 6.75µM* | ? | nt | nt | nt
COc1ccc(-c2noc(CSc3nc(N)c(-c4ccccc4)c(=O)[nH]3)n2)cc1OC | -0.4% | 20.6µM* | 0.2 | -0.9% | 4.5%
Cc1cc(N)n(-c2ncnc3scc(-c4ccc(Cl)cc4)c23)n1 | -2.0% | -2.1% | -1.0 | -0.9% | 3.8%[46.1 µM]
CCOC(=O)c1ccc2c(c1)C1C=CCC1C(C(=O)O)N2 (stereo unspecified) | 19µM* | 1.6% | nt | nt | nt
O=C(/C=C\c1ccc2c(c1)OCO2)NC1CC(=O)N(c2cccc(F)c2)C1 (stereo unspecified) | nt | -14.2% | nt | nt | nt
O=C(CN1C(=O)CCSc2ccccc21)NC1CCCCC1 | 1.4% | 0.9% | -35.7* | 2.4% | -3.4%
COCCNC(=O)CSc1nc2cc3c(cc2c(=O)n1CCCCCC(=O)NCCc1ccc(OC)c(OC)c1)OCO3 | nt | -5.2% | nt | nt | nt
CCc1ccc(NC(=O)C2CCN(S(=O)(=O)c3cnc[nH]3)CC2)cc1 | -7.9% | -0.5% | -0.2 | 1.0% | 1.8%
O=C(NCCCNC(=O)c1c(Cl)cccc1Cl)c1c(Cl)cccc1Cl | nt | nt | 0.6 | 4.5% | -3.2%
Cc1cccc(NC(=O)CCc2ccccc2)c1C | -2.7% | -2.4% | -49.3* | 3.7% | nt
O=C(Cn1cnc2ccccc2c1=O)N1CCN(Cc2ccc3c(c2)OCO3)CC1 | 2.1% | -31.9% | -54.3* | 1.2% | -2.9%
O=C(c1ccco1)N(Cc1cccnc1)c1nc2ccc(F)cc2s1 | nt | 1.0% | nt | nt | nt
O=C1CCC(=O)N1CNc1ccc(Oc2ccccc2)cc1 | nt | nt | -36.3* | -1.2% | nt
SMILES | Tb PFK block | Chronic BCR inh | CCT modulator | ASM inhibitor | TCR act
COc1ccc2cc(C(=O)NCc3ccc4c(c3)CCN4C(=O)c3ccc(F)cc3)[nH]c2c1 | nt | -0.5% | nt | nt | nt
CCOC(=O)C1Nc2ccc(C(=O)O)cc2C2C=CCC12 (stereo unspecified) | -26.8% | 9.3% | -3.3 | 21.1% | 0.7%
NC(=O)C1(C(N)=O)OC1c1ccc(Cl)c(Cl)c1 (stereo unspecified) | -8.8% | ? | -57.0* | -1.8% | 2.4%
CC1=C(C(=O)Nc2ccc(CC(=O)NCc3ccc(OC(C)C)cc3)cc2)SCCO1 | ? | ? | 0.5 | 2.7% | -6.8%
COc1cccc(CNC(=O)C(=O)NCC(c2cccs2)S(=O)(=O)c2cccs2)c1 (stereo unspecified) | nt | -23.2% | nt | nt | nt
O=C(COC(=O)/C=C/c1cccc(Br)c1)NCc1ccco1 | -3.2% | 0.3% | -4.4 | -4.6% | -2.9%
O=[N+]([O-])c1ccc(C=Nc2ccc(Cl)c([N+](=O)[O-])c2)s1 | 23.9µM* | -8.8% | nt | nt | nt
Cc1cccc(NC(=O)CNCC(=O)Nc2cccc(C)c2C)c1C | -12.1% | -0.6% | -49.2* | 3.7% | -10.7%
O=C1OCC2OC(O)C(O)C(O)C2OC(=O)c2cc(O)c(O)c(O)c2-c2c(O)c(O)c3oc(=O)c4c(c(O)c(O)c5oc(=O)c2c3c54)-c2c1cc(O)c(O)c2O (stereo unspecified) | 0.953µM* | 0.1% | nt | nt | nt
CCOC(=O)CN1N=C(/C=C/c2ccccc2)CCC1=O | nt | nt | -47.8* | 0.4% | 15.1%
CSc1ccc(-c2cccc([N+](=O)[O-])c2)nn1 | -4.6% | 5.6% | 2.9 | -2.8% | 2.6%
CCOc1c(C)cnc2c1c(=O)n(Cc1ccccc1Cl)c(=O)n2C | -1.2% | 4.0% | -4.3 | -3.6% | 3.5%
O=C1OC2(CCCCC2)CC2=C1C1O[C@](CCCCN3C(=O)c4ccccc4C3=O)(Cc3ccccc31)O2 | 1.2%[11.5 µM] | 13.0%[9.22 µM] | nt | nt | nt
COc1ccc(NC(=O)c2oc3ccc(S(=O)(=O)N(C)C4CCCCC4)cc3c2C)cc1Cl | nt | 1.5% | nt | nt | nt
COc1ccc(CCNC(=O)C2CCN(S(=O)(=O)c3cccc4cccnc34)CC2)cc1OC | ? | 1.2% | -46.1* | 0.7% | -1.0%
COc1ccc(-c2noc(CSc3nc(-c4ccccc4)cc(=O)[nH]3)n2)cc1 | -1.5% | -18.9% | -0.9 | 2.2% | nt
COc1ccc(NC(=O)CNC(=O)c2nn(-c3ccc(OC)cc3OC)c(=O)c3ccccc23)c(OC)c1 | 0.1% | 10.3% | -55.6* | -3.9% | 0.2%
CCS(=O)(=O)c1cccc(C(=O)N2CCN(c3nc4c(C)ccc(Cl)c4s3)CC2)c1 | nt | -13.1% | nt | nt | nt
Cc1ccc(NC(=O)CN(C)C(=O)C(C)OC(=O)CNC(=O)c2ccc(Cl)c([N+](=O)[O-])c2)cc1 (stereo unspecified) | -3.0% | -0.4% | -76.9* | -1.1% | 1.4%
O=C1/C(=C/C=C/c2ccco2)SC(=S)N1NS(=O)(=O)c1ccccc1 | -28.8% | 11.3% | -2.4 | -18.0% | 2.6%
CCOc1ccc(OCC(=O)Nc2nccs2)cc1 | 26.9µM* | ? | 1.0 | 0.0% | -6.0%
Cc1nn(CCC(=O)NNC(=S)NCC(C)C)c(C)c1Br | -7.0% | 16.4µM* | -1.0 | 2.8% | 0.0%
CCc1ccccc1-n1cnc2cc(C(=O)NC3CCCCCC3)ccc21 | nt | -0.3% | nt | nt | nt
CCOC(=O)c1nn2c(C(F)(F)F)cc(-c3ccc(OC)cc3)nc2c1Br | -6.1% | 2.6% | -32.8* | 86.6% | nt
CCOc1ccc(CCNC(=O)CCCn2c(=O)c3cccn3c3cccnc32)cc1OCC | 0.0% | -2.6% | -85.8* | -2.3% | -7.5%
CNC(=S)NNC(=O)CCn1nc(C)c(Br)c1C | nt | nt | -3.1 | 5.8% | nt
Cc1ccc(-c2nnc3n2N=C(c2ccccc2)CS3)cc1 | -1.1% | ? | -2.2 | -0.5% | -5.6%[46.1 µM]
